Laboratory results as given in PubChem BioAssay (Tox21).
Records with an inconclusive call do not appear. The source made the active and inactive calls. Calls follow the shape of the dose curve; as a rule, active = well fitted inhibition curve with a large enough effect in the signal ratio in the repeat runs (not every such curve was filed as active); inconclusive = weak or mixed curves, or effect the other way; inactive = no such curve, though single readings can be large or run the other way; the % refers to the signal ratio.

target: Estrogen receptor beta (Homo sapiens) (UniProt Q92731); test: qHTS assay to identify small molecule antagonists of the estrogen receptor beta (ER-beta) signaling pathway (AID 1259378); settings: ER-beta-UAS-bla HEK293T, beta-lactamase FRET ratio, 16 h; series mostly up to 92.4 µM; activity, negative = inhibition: at the top concentration
Sequence (Q92731 whole entry, looked up): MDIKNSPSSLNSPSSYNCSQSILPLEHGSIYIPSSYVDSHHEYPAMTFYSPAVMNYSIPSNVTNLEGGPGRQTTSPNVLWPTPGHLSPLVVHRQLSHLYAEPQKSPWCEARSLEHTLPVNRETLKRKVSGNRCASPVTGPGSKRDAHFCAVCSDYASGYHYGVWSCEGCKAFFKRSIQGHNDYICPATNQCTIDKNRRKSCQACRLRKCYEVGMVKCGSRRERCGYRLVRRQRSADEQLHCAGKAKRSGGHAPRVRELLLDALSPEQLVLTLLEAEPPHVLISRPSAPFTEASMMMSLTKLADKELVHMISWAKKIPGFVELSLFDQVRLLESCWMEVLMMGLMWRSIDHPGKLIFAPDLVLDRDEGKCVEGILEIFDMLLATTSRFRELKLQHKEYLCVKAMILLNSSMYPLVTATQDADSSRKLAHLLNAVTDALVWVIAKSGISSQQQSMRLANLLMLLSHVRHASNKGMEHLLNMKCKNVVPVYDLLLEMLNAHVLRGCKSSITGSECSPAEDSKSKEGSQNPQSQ
From the text: National Center for Advancing Translational Sciences [NCATS]
NIH Chemical Genomics Center [NCGC]
U.S. Environmental Protection Agency [EPA]
National Institutes of Environmental Health Sciences [NIEHS]
National Toxicology Program [NTP]
U.S. Food and Drug Administration [FDA]
Estrogen receptor (ER), a nuclear hormone receptor, plays an important role in development, metabolic homeostasis and reproduction. Two subtypes of ER, ER-alpha and ER-beta, have similar expression patterns with some uniqueness in both types. Endocrine disrupting chemicals (EDCs) and their interactions with steroid hormone receptors like ER causes disruption of normal endocrine function. To identify the compounds that inhibit ER signaling, an ER-beta-UAS-bla GripTite cell line (Life Technologies, Madison, WI, USA) containing a beta-lactamase reporter gene under the control of an UAS response element was used to screen Tox21 10K compound library.
Tox21 Assay Protocol Summary:
ER-beta-UAS-bla HEK293T cells were dispensed at 2,000 cells/4 uL of assay medium containing 2% charcoal stripped FBS per well into black wall/clear-bottom 1536-well plates using a Multidrop Combi (ThermoFisher Scientific, Waltham, MA) dispenser. After the assay plates were incubated at a 37C and 5% CO2 for 6 hr, 23 nL of compounds dissolved in DMSO, positive controls or DMSO only was transferred to the assay plate by a Pintool station (Kalypsys, San Diego, CA), followed by addition of 1 uL (1nM as final concentration) of 17-beta-estradiol (E2) in assay medium using a BioRAPTR FRD (Flying Reagent Dispenser, Aurora Discovery, San Diego, CA). The plates were incubated at 37C and 5% CO2 for 16 hr. Then 1 uL of LiveBLAzerTM B/G FRET substrate was added using a Flying Reagent Dispenser, the plates were incubated at room temperature for 2 hours, and fluorescence intensity was measured by an Envision plate reader (PerkinElmer, Shelton, CT).
% is scaled to controls: 0 for no effect and ±100 for the full control effect; potency is read from the fitted curve at half-maximal effect.

Structure (SMILES)	activity, negative = inhibition	Potency
Cc1ccc(S(=O)(=O)NC(=O)NC2CCCCC2)cc1	-0.696% [at 42.5 µM] (inactive)	
Nc1nc(-c2ccc([N+](=O)[O-])cc2)cs1	-9.58% (inactive)	
CCN(CC)C(=O)N1CCN(C)CC1	20.5% [at 42.5 µM] (inactive)	
Cc1cn([C@H]2C[C@H](F)[C@@H](CO)O2)c(=O)[nH]c1=O	-5.4% [at 42.5 µM] (inactive)	
Nc1ccn([C@H]2CS[C@@H](CO)O2)c(=O)n1	13.9% (inactive)	
CCCCCCOC(=O)CCCCC	11.2% (inactive)	
CCN(CC)CCOc1ccccc1C(=O)CCc1ccccc1	-10.4% [at 42.5 µM] (inactive)	
CC(=O)OCC(=O)[C@@]1(OC(C)=O)[C@@H](C)C[C@H]2[C@@H]3C[C@H](F)C4=CC(=O)C=C[C@]4(C)[C@@]3(F)[C@@H](O)C[C@@]21C	-21.6% [at 42.5 µM] (inactive)	
CC(=O)OCC1=C(C(=O)O)N2C(=O)[C@@H](NC(=O)CSc3ccncc3)[C@H]2SC1	16.1% [at 42.5 µM] (inactive)	
CCCc1nc2c(C)cc(-c3nc4ccccc4n3C)cc2n1Cc1ccc(-c2ccccc2C(=O)O)cc1	-16.3% [at 42.5 µM] (inactive)	
O=c1[nH][nH]c(=O)c2cc([N+](=O)[O-])ccc12	0.912% (inactive)	
CC(=O)OC(C)C[N+](C)(C)C (stereo not given)	18.6% [at 42.5 µM] (inactive)	
CCOCCC(=O)OCC	0.988% (inactive)	
CCCCC(CC)COS(=O)(=O)O (stereo not given)	-1.93% (inactive)	
OCC(CO)n1cnc(-c2ccc(F)cc2)c1-c1ccnc(Oc2ccccc2)n1	-1.89% (inactive)	
Cc1oc(=O)oc1COC(=O)[C@@H]1N2C(=O)[C@@H](NC(=O)[C@H](N)c3ccccc3)[C@H]2SC1(C)C	22.1% [at 42.5 µM] (inactive)	
O=C1CC[C@@H](C(=O)O)N1	1.39% [at 42.5 µM] (inactive)	
CC(C)(C)CCCCCCOC(=O)c1ccccc1C(=O)OCCCCCCC(C)(C)C	5.1% (inactive)	
CCN(CC)CC(=O)Nc1c(C)cccc1C(=O)OC	1.19% [at 42.5 µM] (inactive)	
COc1cc(NC(C)CCCN)c2ncccc2c1 (stereo not given)	-17.6% [at 42.5 µM] (inactive)	

Structure (SMILES)	activity, negative = inhibition	Potency
O=P(O)(O)Oc1ccccc1	-1.14% (inactive)	
O=c1[nH]c2cc(C(F)(F)F)c(N3CCOCC3)cc2n(CP(=O)(O)O)c1=O	0.344% [at 42.5 µM] (inactive)	
CC1CCCC(=O)C1=O (stereo not given)	2.67% (inactive)	
O=NN(CCCl)C(=O)NCCCl	1.92% [at 42.5 µM] (inactive)	
O=C(O)CCCc1c[nH]c2ccccc12	5.22% (inactive)	
CC1=CC[C@@H]2C[C@H]1C2(C)C	-3.84% [at 19 µM] (inactive)	
CCCCCCC(O)CCCCCCCCCCC(=O)OC (stereo not given)	-30.2% (inactive)	
CC(C)(O)CCc1ccccc1	6.23% (inactive)	
O=C(CCS)OCC(COC(=O)CCS)(COC(=O)CCS)COC(=O)CCS	2.76% (inactive)	
CCCCCCCCCCCCCCCCCC(=O)OCC(CC)CCCC (stereo not given)	8.13% (inactive)	
CC(C)COC(=O)COc1cc(Cl)c(Cl)cc1Cl	3.51% (inactive)	
COc1ccc(-c2cc(=S)ss2)cc1		13.3 µM (active)
CCOC(=O)c1c(N)sc2c1CCN(Cc1ccccc1)C2	-11.2% [at 42.5 µM] (inactive)	
CCc1ccc(C)cc1	9.3% (inactive)	
CCC(C)(C)C(=O)O	1.7% (inactive)	
Oc1cccc2[nH]ccc12	-6.98% [at 42.5 µM] (inactive)	
CCN(CC)CCOC(=O)C(c1ccccc1)c1ccccc1	-1.89% [at 42.5 µM] (inactive)	
CO[C@@H]1[C@@H](OC)[C@H](C)[C@@](O)(CC(=O)O)O[C@H]1[C@H](C)[C@H]1O[C@@]2(CC[C@@](C)([C@H]3CC[C@@](C)([C@@H]4O[C@@H]([C@H]5O[C@](C)(O)[C@H](C)C[C@@H]5C)C[C@@H]4OC4C[C@H](OC)[C@@H](OC)[C@H](C)O4)O3)O2)C[C@H](O)[C@H]1C (stereo not given in full)		11.9 µM (active)
CC(O)Cn1cnc2c1c(=O)n(C)c(=O)n2C (stereo not given)	-3.25% [at 42.5 µM] (inactive)	
CCCCCc1ccco1		25.1 µM (active)
